Here are results for 14 molecules from PubChem BioAssay.

Activity calls are given as the source filed them.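 Rule for the calls, unless noted: active = inhibition above 20% together with a positive visual image hit; inconclusive = visual image hit but inhibition not above 20%; inactive = no visual image hit.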

One may read the inhibition as the relative decrease from the control value, in per cent.

Assay [1] can be described thus: inhibitors of TNFa-induced NFkB p65 translocation, primary screen, imaging, HUVEC, MLSMR starter and 10KST1 sets (AID 438).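 For inhibition: signal is the nuclear over cytoplasmic p65 intensity ratio per well.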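 Note: compound added about 3h40 before a 20 min TNFalpha stimulation.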 The settings on record: HUVEC TNFa-induced p65 nuclear translocation; cell count: measured here: nuclei count (cytotoxicity indicator), at 2.08 µM; inhibition: at 2 µM, stronger effect = higher value, 0% TNFa-plus-vehicle, 100% no-TNFa wells.
Assay [2] can be described thus: inhibitors of mutant huntingtin aggregation, primary screen, imaging, exon1htt(103Q)mCFP cells, high-content imaging (AID 483;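 active = visual image review flags a hit and inhibition of aggregation exceeds 20%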;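 note: compound exposure lasted 3 days before fixation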;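 for nuclei count: percent of the per-plate median nuclei count of sample wells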). The settings on record: exon1htt(103Q)mCFP cell line, aggregate imaging, at 2 µM; inhibition of aggregation: stronger effect = higher value; nuclei count: measured here: cell count, toxicity.
Assay [3] in a line: inhibitors of E-selectin induction by TNFa, primary screen, imaging, HUVEC, immunofluorescence, MLSMR starter and 10KST1 sets (AID 487;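 active = visually confirmed hit in the image check and inhibition above 20%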;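 for inhibition: signal is fraction of cell area covered by stained E-selectin grains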;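 for nuclei count: 100% = median nuclei count of all wells on the same plate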). The settings on record: HUVEC TNFalpha-induced E-selectin immunofluorescence imaging, at 2 µM; inhibition: stronger effect = higher value; nuclei count: measured here: cell number, toxicity.
Assay [4] has as its target Voltage-gated potassium channel subunit beta-2 (Rattus norvegicus) (UniProt P62483). Briefly: KvBeta enzyme negative modulators, primary screen, biochemical, NADPH fluorescence (AID 622;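 active = fluorescence slope higher than the sample average by over 3 SD, cut at about -0.22 in these data, passing the limit was not always enough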;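 note: slope of raw intensity against log time taken from 70 to 1610 s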). Particulars: recombinant KvBeta, 4-cyanobenzaldehyde reduction, at 10 µM, stronger effect = higher value.
Assay [5] shares this target. Briefly: KvBeta positive modulators, primary screen, biochemical, NADPH fluorescence (AID 623;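 active = NADPH fluorescence slope more negative than the mean of all samples by about 3 SD, 99.7% confidence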;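 note: fluorescence intensity change per second fitted from 20 to 320 s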). Particulars: Recombinant KvBeta, NADPH fluorescence decrease slope, 10 min; at 10 µM; stronger effect = lower value.
For assay [6], the target named is Alpha-2C adrenergic receptor (Homo sapiens) (UniProt P18825). The assay is described as follows: modulators of alpha2C/GIRK thallium flux, primary screen, cell-based, HEK293 alpha2C/GIRK1/2 (AID 624;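 active = fluorescence slope after compound addition differing from the mean of all screened samples at 99.7% confidence, in either direction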;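 note: slope of fluorescence ratio to pre-addition baseline per second over 15 to 24 s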). Particulars: thallium flux BTC fluorescence, at 10 µM, actives lie on both sides.
Chain of Alpha-2C adrenergic receptor (Homo sapiens) (P18825 whole entry, looked up): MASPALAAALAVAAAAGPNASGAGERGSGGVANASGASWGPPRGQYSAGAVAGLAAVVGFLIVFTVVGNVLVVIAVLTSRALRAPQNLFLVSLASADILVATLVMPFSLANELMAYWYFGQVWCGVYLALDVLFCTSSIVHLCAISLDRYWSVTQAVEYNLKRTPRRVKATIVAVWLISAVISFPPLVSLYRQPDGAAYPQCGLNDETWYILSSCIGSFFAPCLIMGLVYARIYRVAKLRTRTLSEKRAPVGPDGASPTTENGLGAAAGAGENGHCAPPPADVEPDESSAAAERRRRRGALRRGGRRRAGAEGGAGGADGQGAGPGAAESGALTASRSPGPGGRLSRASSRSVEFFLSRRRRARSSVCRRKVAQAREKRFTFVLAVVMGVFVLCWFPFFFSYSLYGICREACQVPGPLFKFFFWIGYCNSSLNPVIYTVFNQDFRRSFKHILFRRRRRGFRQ
A short description of assay [7]: inhibitors of Sendai virus-induced IRF3 signaling, primary screen, TLR/RLR signaling modifier project, cell-based, Sendai virus stimulus, luciferase, 10K MLSCN set (AID 602276;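 active = inhibition at or above 50% at 10 µM; inactive = inhibition below 50%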;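 note: firefly luciferase from ISG56 promoter only with Renilla not read in this screen; 0% = Sendai virus plus DMSO and 100% = medium plus DMSO without virus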). Particulars: HEK293 RL24 IRF3 luciferase reporter, at 10 µM, stronger effect = higher value. For orientation: In a reporter assay the amount or activity of a reporter protein is the signal.
Assay [8] is described as follows: inhibitors of poly I:C-induced TLR3 signaling, primary screen, cell-based, poly I:C stimulus, luciferase, 10K MLSCN set (AID 602277;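 active = inhibition of the reporter signal at or above 50%; inactive = inhibition below 50%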). Particulars: HEK293-TLR3 RL24 IRF3 luciferase reporter, at 10 µM, stronger effect = higher value.

Chain of Voltage-gated potassium channel subunit beta-2 (Rattus norvegicus) (P62483 whole entry, looked up): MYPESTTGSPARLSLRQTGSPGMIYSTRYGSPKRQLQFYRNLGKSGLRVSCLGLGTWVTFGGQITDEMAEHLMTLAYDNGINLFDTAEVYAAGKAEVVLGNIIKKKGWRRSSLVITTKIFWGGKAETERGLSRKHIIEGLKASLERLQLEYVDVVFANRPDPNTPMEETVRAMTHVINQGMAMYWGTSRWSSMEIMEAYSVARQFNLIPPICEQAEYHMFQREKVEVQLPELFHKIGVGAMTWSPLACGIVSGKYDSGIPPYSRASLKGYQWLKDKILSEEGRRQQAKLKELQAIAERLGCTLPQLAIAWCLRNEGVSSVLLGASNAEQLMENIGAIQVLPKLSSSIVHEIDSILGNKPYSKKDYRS

With `Cc1nn(-c2ccc(Cl)cc2)c2sc(C(=O)N3CCN(c4ccccn4)CC3)cc12`, in assay [1], the cell count is 571. In addition, the inhibition was -3.6% (inactive) in assay [1], 42.5% (inactive) in assay [3], 9.58% (inactive) in assay [7] and -7.18% (inactive) in assay [8]. The inhibition of aggregation in assay [2] was 1.7% (inactive). For the same molecule, the nuclei count was found to be 95.6% in assay [2] and 108% in assay [3]. For the same molecule, the fluorescence slope in assay [4] is -0.612 (inactive). In addition, the NADPH fluorescence slope in assay [5] is -2.4e-05 (inactive). The slope in assay [6] is 0.011 (active).
On to `CN(C)C(=O)N1CCN(C(=O)c2ccco2)CC1`, for which the cell count in assay [1] was found to be 827. Further, the inhibition was -15.9% (inactive) in assay [1], -69.2% (inactive) in assay [3], -4.34% (inactive) in assay [7] and 19.5% (inactive) in assay [8]. Besides, in assay [2], the inhibition of aggregation was 17.6% (inactive). The nuclei count was 99.6% in assay [2] and 114% in assay [3]. Further, the fluorescence slope in assay [4] is -0.601 (inactive). The NADPH fluorescence slope in assay [5] is 5.7e-06 (inactive). In addition, in assay [6], the slope was 0.00702 (inactive).
For `COc1ccccc1-c1nnc(SCc2ccccn2)n1C`, in assay [1], the cell count was 307. Besides, the inhibition in assay [1] is 7.6% (inactive); in assay [3], -25.6% (inactive); in assay [7], -14.7% (inactive); in assay [8], -10.3% (inactive). Also, the inhibition of aggregation in assay [2] was -5.8% (inactive). Also, the nuclei count in assay [2] amounted to 97.6%; in assay [3], 104%. For the same molecule, in assay [4], the fluorescence slope is -0.581 (inactive). For the same molecule, in assay [5], the NADPH fluorescence slope is 0.000106 (inactive). For the same molecule, the slope in assay [6] was 0.0056 (inactive).
`CCS(=O)(=O)NCCc1cc2c(OC)ccc(OC)c2[nH]c1=O`: the cell count in assay [1] was 349. The inhibition in assay [1] was -15.2% (inactive); in assay [3], 38.9% (inactive); in assay [7] it was 16.6% (inactive); in assay [8], 26.4% (inactive). Moreover, in assay [2], the inhibition of aggregation was 12.1% (inactive). In addition, the nuclei count in assay [2] came out at 83.7%; in assay [3], 95.1%. Moreover, in assay [4], the fluorescence slope is -0.488 (inactive). The NADPH fluorescence slope in assay [5] is -3.1e-05 (inactive). The slope in assay [6] is 0.00489 (inactive).
For `COC(=O)CS(=O)(=O)c1nnc([C@H](Cc2ccccc2)NC(=O)OC(C)(C)C)o1`, the cell count in assay [1] was found to be 493. The inhibition in assay [1] is -8% (inactive); in assay [3], 38.4% (inactive); in assay [7], 15.1% (inactive); in assay [8], 33.7% (inactive). Besides, the inhibition of aggregation in assay [2] was 22% (inactive). Moreover, the figures for the nuclei count in assay [2] and in assay [3] were 84.1% and 89%, respectively. For the same molecule, the fluorescence slope in assay [4] was -0.486 (inactive). Besides, the NADPH fluorescence slope in assay [5] is -5.6e-05 (inactive). The slope in assay [6] is 0.00353 (inactive).
With `N#Cc1cc2ccc(N3CCOCC3)cc2cc1C#N`, the cell count in assay [1] is 421. Besides, the inhibition in assay [1] is -6.5% (inactive); in assay [3] it was -341% (inactive); in assay [7], 7.25% (inactive); in assay [8] it was 26.1% (inactive). The inhibition of aggregation in assay [2] is 9.5% (inactive). Further, the nuclei count is 76.5% in assay [2] and 103% in assay [3]. Further, in assay [4], the fluorescence slope is -0.0128 (active). Besides, in assay [5], the NADPH fluorescence slope was 1.2e-05 (inactive). For the same molecule, the slope in assay [6] was 0.00303 (inactive).
For `Cc1onc(-c2ccccc2Cl)c1C(=O)N1CCc2ccccc21`, in assay [1], the cell count was determined as 398. The inhibition is -1.3% (inactive) in assay [1], -43.1% (inactive) in assay [3], 10.6% (inactive) in assay [7] and 34.8% (inactive) in assay [8]. The inhibition of aggregation in assay [2] is -6.4% (inactive). Besides, the nuclei count stood at 104% in assay [2] and 110% in assay [3]. Also, the fluorescence slope in assay [4] was -0.405 (inactive). Further, the NADPH fluorescence slope in assay [5] was 9.6e-06 (inactive). Further, in assay [6], the slope is 0.00452 (inactive).
In the case of `O=C(Cc1ccccc1)N1CCCC(c2nc(-c3cccs3)no2)C1` (centres undefined), the cell count in assay [1] turned out to be 731. Further, the inhibition in assay [1] is -6.1% (inactive); in assay [3], -22.8% (inactive); in assay [7] it was -9.21% (inactive); in assay [8], 2.57% (inactive). In addition, the inhibition of aggregation in assay [2] was -15.1% (inactive). Moreover, the nuclei count in assay [2] amounted to 89.6%; in assay [3], 121%. Moreover, the fluorescence slope in assay [4] is -0.475 (inactive). Besides, the NADPH fluorescence slope in assay [5] was 1.1e-05 (inactive). The slope in assay [6] is 0.00636 (inactive).
Take `COC(=O)c1ccccc1NC(=O)c1ccc(-c2ccccc2F)o1`: in assay [1], the cell count amounted to 516. Moreover, the inhibition in assay [1] is -5.3% (inactive); in assay [3] it was -37.1% (inactive); in assay [7] it was 19.2% (inactive); in assay [8], -29.6% (inactive). For the same molecule, in assay [2], the inhibition of aggregation was -24.1% (inactive). Further, the nuclei count in assay [2] is 111%; in assay [3], 103%. Besides, the fluorescence slope in assay [4] was -0.469 (inactive). Besides, the NADPH fluorescence slope in assay [5] was -1.5e-06 (inactive). Further, in assay [6], the slope was 0.00728 (inactive).
For `Cc1cc(C)n(CCc2nc(-c3cccs3)cs2)n1`, the cell count in assay [1] came out at 587. In addition, the inhibition in assay [1] was -10.1% (inactive); in assay [3], -52.1% (inactive); in assay [7], -6.14% (inactive); in assay [8], -42.1% (inactive). For the same molecule, in assay [2], the inhibition of aggregation was -5.8% (inactive). Further, the nuclei count stood at 98.6% in assay [2] and 112% in assay [3]. For the same molecule, in assay [4], the fluorescence slope was -0.603 (inactive). Besides, the NADPH fluorescence slope in assay [5] is -5.2e-07 (inactive). For the same molecule, in assay [6], the slope is 0.00641 (inactive).
In the case of `O=C(CCSc1nc(-c2ccco2)cc(C(F)(F)F)n1)NCCc1ccccc1`, the cell count in assay [1] came out at 491. In addition, the inhibition in assay [1] is -8.3% (inactive); in assay [3], 23.2% (inactive); in assay [7] it was -7.29% (inactive); in assay [8], -52.7% (inactive). Further, the inhibition of aggregation in assay [2] was -16.1% (inactive). Also, the results for the nuclei count in assay [2] and in assay [3] were 106% and 104%, respectively. The fluorescence slope in assay [4] was -0.387 (inactive). In addition, the NADPH fluorescence slope in assay [5] is -3.6e-05 (inactive). Also, in assay [6], the slope is 0.00564 (inactive).
`Cc1cccc(-c2cc3nc(C)cc(NCCCN(C)C)n3n2)c1`: in assay [1], the cell count turned out to be 399. Moreover, the inhibition in assay [1] is -0.5% (inactive); in assay [3], -44.2% (inactive); in assay [7], 21% (inactive); in assay [8] it was 9.1% (inactive). Besides, the inhibition of aggregation in assay [2] was -9.4% (inactive). Also, the nuclei count in assay [2] is 114%; in assay [3], 98.7%. In addition, the fluorescence slope in assay [4] is -0.56 (inactive). For the same molecule, the NADPH fluorescence slope in assay [5] is -7.5e-05 (inactive). Besides, the slope in assay [6] was 0.00413 (inactive).
With `COP(C)(=O)c1c(C)nn(-c2ccccc2)c1C` (centres undefined), the cell count in assay [1] came out at 558. The inhibition was 6.8% (inactive) in assay [1], -11.2% (inactive) in assay [3], 8.87% (inactive) in assay [7] and 37.6% (inactive) in assay [8]. Moreover, in assay [2], the inhibition of aggregation is -0.1% (inactive). Also, the nuclei count in assay [2] came out at 95.4%; in assay [3], 112%. Besides, in assay [4], the fluorescence slope was -0.424 (inactive). Further, the NADPH fluorescence slope in assay [5] was -2.1e-06 (inactive). Further, the slope in assay [6] is 0.00629 (inactive).
Regarding `Cc1cccc(N2CCN(C(=O)C3CCCN(S(=O)(=O)c4c(C)noc4C)C3)CC2)c1C` (centres undefined), the cell count in assay [1] worked out at 599. Besides, the inhibition was -2.3% (inactive) in assay [1], -85.1% (inactive) in assay [3], 8.68% (inactive) in assay [7] and 1.25% (inactive) in assay [8]. Besides, the inhibition of aggregation in assay [2] was -11.6% (inactive). In addition, the nuclei count in assay [2] was 102%; in assay [3], 125%. For the same molecule, in assay [4], the fluorescence slope was -0.571 (inactive). The NADPH fluorescence slope in assay [5] is -2.7e-05 (inactive). Besides, in assay [6], the slope is 0.00588 (inactive).
